Where a name gives a salt, the structure may show the parent alone. ± gives the standard deviation of the averaged measurements. In all, about 1,100 compounds were measured (“day of extracellular matrix detachment from plate”: median about 16, lowest 2% from about 10 on). The sample as a whole holds a higher share of the lowest values than the screen did.
These compounds were tested on RDEB dermal fibroblasts EB71 (assay: day of extracellular matrix detachment from plate (days); higher = delayed detachment (less fibrotic matrix)). Conditions: compound concentration: 10 uM.
With `O=C(O)CCC(=O)c1ccc(-c2ccccc2)cc1` [Fenbufen] the “day of extracellular matrix detachment from plate” value (shortened to “day”) was 13. In the case of `Nc1nc(=O)n([C@@H]2CS[C@H](CO)O2)cc1F` [Emtricitabine], the “day” value is reported as 19.3 ± 6.3. In the case of `O=c1ccn([C@@H]2O[C@H](CO)[C@@H](O)[C@H]2O)c(=O)[nH]1` [Uridine], the “day” value is reported as 12. In the case of `COc1ccc(CC2c3cc(OC)c(OC)cc3CC[N+]2(C)CCC(=O)OCCCCCOC(=O)CC[N+]2(C)CCc3cc(OC)c(OC)cc3C2Cc2ccc(OC)c(OC)c2)cc1OC` (stereo not given) [Atracurium Besylate], the “day” value is reported as 15.7 ± 6.3. `COc1ccc(C[C@@H]2c3cc(OC)c(OC)cc3CC[N@+]2(C)CCC(=O)OCCCCCOC(=O)CC[N@@+]2(C)CCc3cc(OC)c(OC)cc3[C@H]2Cc2ccc(OC)c(OC)c2)cc1OC` [Cisatracurium Besylate] was tested, and the “day” value was 10 ± 1.7. In the case of `CCC(=O)O[C@@H](O[P@](=O)(CCCCc1ccccc1)CC(=O)N1C[C@H](C2CCCCC2)C[C@H]1C(=O)O)C(C)C` [Fosinopril Sodium], the “day” value is reported as 19. For `OC(Cn1cncn1)(Cn1cncn1)c1ccc(F)cc1F` [Fluconazole], the “day” value was 12.7 ± 2.9. `Nc1ccc(C(=O)NCC(=O)O)cc1` [Sodium 4-aminohippurate Hydrate] was tested, and the “day” value was 13. With `Cn1c(=O)c2c(ncn2CC2OCCO2)n(C)c1=O` [Doxofylline] the “day” value was 13. For `CN(C)CCC[C@@]1(c2ccc(F)cc2)OCc2cc(C#N)ccc21` [Escitalopram Oxalate], the “day” value was 13. With `O=C[C@H](O)[C@@H](O)[C@H](O)CO` [Xylose] the “day” value was 10 ± 1.7. For `OC[C@@H](O)[C@@H](O)[C@H](O)[C@@H](O)CO` [Sorbitol], the “day” value was 16. `OC[C@@H](O)[C@@H](O)[C@H](O)[C@H](O)CO` [D-Mannitol] was tested, and the “day” value was 13.7 ± 8.1. `COc1cc2ncnc(Nc3ccc(F)c(Cl)c3)c2cc1OCCCN1CCOCC1` [Gefitinib (ZD1839)] was tested, and the “day” value was 29.4 ± 6. `N#C[C@@H]1C[C@@H]2C[C@@H]2N1C(=O)[C@@H](N)C12CC3CC(CC(O)(C3)C1)C2` [Saxagliptin hydrate] was tested, and the “day” value was 16.3 ± 1.1. In the case of `CCCc1nc(C)c2c(=O)nc(-c3cc(S(=O)(=O)N4CCN(CC)CC4)ccc3OCC)[nH]n12` [Vardenafil HCl Trihydrate], the “day” value is reported as 16. In the case of `COC(=O)C1=C(C)NC(C)=C(C(=O)OCCN2CCN(C(c3ccccc3)c3ccccc3)CC2)C1c1cccc([N+](=O)[O-])c1` (stereo not given) [Manidipine], the “day” value is reported as 20.3 ± 2.3. `COC(=O)C1=C(C)NC(C)=C(C(=O)OCCN2CCN(C(c3ccccc3)c3ccccc3)CC2)C1c1cccc([N+](=O)[O-])c1` (stereo not given) [Manidipine 2HCl] was tested, and the “day” value was 18.3 ± 4. In the case of `O=C(c1cc(Cc2n[nH]c(=O)c3ccccc23)ccc1F)N1CCN(C(=O)C2CC2)CC1`, the “day” value is reported as 27.8 ± 5.5. `CC1(C)S[C@@H]2[C@H](NC(=O)C(C(=O)O)c3ccccc3)C(=O)N2[C@H]1C(=O)O` (stereo not given in full) [Carbenicillin disodium] was tested, and the “day” value was 18. With `CSc1nc2cc(Cl)c(Oc3cccc(Cl)c3Cl)cc2[nH]1` [Triclabendazole] the “day” value was 13. In the case of `CN(C)/N=N/c1[nH]cnc1C(N)=O` [Dacarbazine], the “day” value is reported as 11. In the case of `CCC[C@H](N[C@@H](C)C(=O)N1[C@H](C(=O)O)C[C@@H]2CCCC[C@@H]21)C(=O)OCC` [Perindopril Erbumine], the “day” value is reported as 21 ± 1.7. For `OC(CCN1CCCC1)(c1ccccc1)C1CCCCC1` (stereo not given) [Procyclidine HCl], the “day” value was 16 ± 1.7. `CC1(C)[C@H](C(=O)O)N2C(=O)C[C@H]2S1(=O)=O` [Sulbactam] was tested, and the “day” value was 10 ± 1.7. For `CC1(C)[C@H](C(=O)O)N2C(=O)C[C@H]2S1(=O)=O` [Sulbactam sodium], the “day” value was 11 ± 1.7. `C[C@]1(Cn2ccnn2)[C@H](C(=O)O)N2C(=O)C[C@H]2S1(=O)=O` [Tazobactam] was tested, and the “day” value was 20 ± 1.7. With `CC1(C)S[C@@H]2[C@H](NC(=O)Cc3ccccc3)C(=O)N2[C@H]1C(=O)O` [Penicillin G Sodium] the “day” value was 13. `CC(C)(Oc1ccc(Cl)cc1)C(=O)O` [Clofibric Acid] was tested, and the “day” value was 13. For `CC(=O)O[C@]1(C(C)=O)CC[C@H]2[C@@H]3C[C@H](C)C4=CC(=O)C=C[C@]4(C)[C@@]3(F)[C@@H](O)C[C@@]21C` [Fluorometholone Acetate], the “day” value was 27.2 ± 3.5. `N#CC(c1ccc(Cl)cc1)c1c(Cl)cc(-n2ncc(=O)[nH]c2=O)cc1Cl` (stereo not given) [Diclazuril] was tested, and the “day” value was 15.7 ± 6.3. `O=C(O)CCc1nc2ccccc2[nH]1` [Procodazole] was tested, and the “day” value was 13. For `N#C/C(=C1/SC[C@@H](c2ccc(Cl)cc2Cl)S1)n1ccnc1` [Luliconazole], the “day” value was 13. With `C[N+]1(C)CCC(OC(=O)C(O)(c2ccccc2)C2CCCC2)C1` (stereo not given) [Glycopyrrolate] the “day” value was 20.3 ± 2.9. For `CCN(CC)CCOCCOC(=O)C(CC)(CC)c1ccccc1` [Oxeladin Citrate], the “day” value was 13. For `CN1C2=CC(=O)/C(=N\NC(N)=O)C=C2CC1S(=O)(=O)O` (stereo not given) [Carbazochrome sodium sulfonate (AC-17)], the “day” value was 16.7 ± 2.3. For `C/C(O)=C(\C#N)C(=O)Nc1ccc(C(F)(F)F)cc1` [Teriflunomide], the “day” value was 13. For `NCCc1ccc(O)c(O)c1` [Dopamine HCl], the “day” value was 15.7 ± 6.3. For `C[C@](N)(Cc1ccc(O)c(O)c1)C(=O)O` [Methyldopa], the “day” value was 10.3 ± 1.1. `C[C@@](Cc1ccc(O)c(O)c1)(NN)C(=O)O` [Carbidopa] was tested, and the “day” value was 15.7 ± 6.3. `CO/N=C(\C(=O)N[C@@H]1C(=O)N2C(C(=O)O)=C(COC(N)=O)CS[C@H]12)c1ccco1` [Cefuroxime sodium] was tested, and the “day” value was 17. With `NCCCCC(NC(=O)C1CCCN1C(=O)C1CSSCC(N)C(=O)NC(Cc2ccc(O)cc2)C(=O)NC(Cc2ccccc2)C(=O)NC(CCC(N)=O)C(=O)NC(CC(N)=O)C(=O)N1)C(=O)NCC(N)=O` (stereo not given) [Lypressin Acetate] the “day” value was 23 ± 1.7. For `COc1cc(Nc2ncc3c(n2)-c2ccc(Cl)cc2C(c2c(F)cccc2OC)=NC3)ccc1C(=O)O` [Alisertib (MLN8237)], the “day” value was 25. For `CC[C@H](NC(=O)[C@H](C)NC)C(=O)N1C[C@@H](O)C[C@H]1Cc1c(-c2[nH]c3cc(F)ccc3c2C[C@@H]2C[C@H](O)CN2C(=O)[C@H](CC)NC(=O)[C@H](C)NC)[nH]c2cc(F)ccc12` [Birinapant], the “day” value was 19 ± 6.9. `CC(=O)O[C@]1(C(C)=O)CC[C@H]2[C@@H]3C[C@H](C)C4=CC(=O)CC[C@]4(C)[C@H]3CC[C@@]21C` [Medroxyprogesterone acetate] was tested, and the “day” value was 19.3 ± 6.3. In the case of `[I-].[K+]` [Potassium Iodide], the “day” value is reported as 15.7 ± 6.3. `CCN1CC(CCN2CCOCC2)C(c2ccccc2)(c2ccccc2)C1=O` (stereo not given) [Doxapram HCl] was tested, and the “day” value was 18. For `CN(C)CCc1c[nH]c2ccc(CS(=O)(=O)N3CCCC3)cc12` [Almotriptan Malate], the “day” value was 19.3 ± 6.3. `NC(=O)Cc1cccc(C(=O)c2ccccc2)c1N` [Nepafenac] was tested, and the “day” value was 14.3 ± 2.9. With `CN1CCC(=C2c3ccccc3CCc3cccnc32)CC1` [Azatadine dimaleate] the “day” value was 18. `Cc1ccc(NC(=O)c2ccc(CN3CCN(C)CC3)cc2)cc1Nc1nc(-c2cccnc2)cs1` [Masitinib (AB1010)] was tested, and the “day” value was 36. `CC(C)(C)c1nc(-c2cccc(NS(=O)(=O)c3c(F)cccc3F)c2F)c(-c2ccnc(N)n2)s1` was tested, and the “day” value was 32.5 ± 2.1. For `CO/N=C(\C(=O)N[C@@H]1C(=O)N2C(C(=O)OCOC(=O)C(C)(C)C)=C(/C=C\c3scnc3C)CS[C@H]12)c1csc(N)n1` [Cefditoren pivoxil], the “day” value was 15.7 ± 6.3. `CCOC(=O)[C@H](CCc1ccccc1)N[C@H]1CS[C@H](c2cccs2)CN(CC(=O)O)C1=O` [Temocapril HCl] was tested, and the “day” value was 19.3 ± 6.3. For `CCC[S+]([O-])c1ccc2[nH]c(NC(=O)OC)nc2c1` (stereo not given) [Albendazole Oxide], the “day” value was 16. For `CC1(C)S[C@@H]2[C@H](NC(=O)[C@H](N)c3ccc(O)cc3)C(=O)N2[C@H]1C(=O)O` [Amoxicillin Sodium], the “day” value was 15.7 ± 6.3. In the case of `CC1(C)S[C@@H]2[C@H](NC(=O)[C@H](N)c3ccc(O)cc3)C(=O)N2[C@H]1C(=O)O` [Amoxicillin], the “day” value is reported as 16.7 ± 2.3. For `CC(C)C(=O)Oc1ccc(CO)cc1[C@H](CCN(C(C)C)C(C)C)c1ccccc1` [Fesoterodine Fumarate], the “day” value was 15.7 ± 6.3. In the case of `O=C(O)c1ccccc1` [Benzoic Acid], the “day” value is reported as 13. In the case of `Cc1nc(=O)c2cc(CN(C)c3ccc(C(=O)N[C@@H](CCC(=O)O)C(=O)O)s3)ccc2[nH]1` [Raltitrexed], the “day” value is reported as 25. In the case of `NS(=O)(=O)c1cc2c(cc1Cl)N=C(CSCc1ccccc1)NS2(=O)=O` [Benzthiazide], the “day” value is reported as 13. In the case of `CC(=O)O[C@]1(C(C)=O)CC[C@H]2[C@@H]3C=C(Cl)C4=CC(=O)CC[C@]4(C)[C@H]3CC[C@@]21C` [Chlormadinone acetate], the “day” value is reported as 26.2 ± 10. With `CO[C@@H]1[C@@H](OC(N)=O)[C@@H](O)[C@H](Oc2ccc3c(O)c(NC(=O)c4ccc(O)c(CC=C(C)C)c4)c(=O)oc3c2C)OC1(C)C` [Novobiocin Sodium] the “day” value was 15.7 ± 6.3. `O=S(=O)(O)Oc1ccc(C(c2ccc(OS(=O)(=O)O)cc2)c2ccccn2)cc1` [Sodium Picosulfate] was tested, and the “day” value was 14.5 ± 4. With `Cc1cccc(C)c1NC(=O)C1CCCCN1C` (stereo not given) [Mepivacaine HCl] the “day” value was 16.5 ± 6.2. With `C[N+](C)(C)CCO.[Cl-]` [Choline Chloride] the “day” value was 13. In the case of `O=C(CCCCCCNC(=O)c1cnc(N(c2ccccc2)c2ccccc2)nc1)NO` [Rocilinostat (ACY-1215)], the “day” value is reported as 27. In the case of `Cc1nnc(C(C)C)n1C1C[C@H]2CC[C@@H](C1)N2CC[C@H](NC(=O)C1CCC(F)(F)CC1)c1ccccc1` (stereo in doubt) [Maraviroc], the “day” value is reported as 12. `NC[C@H]1CC[C@H](C(=O)O)CC1` [Tranexamic Acid] was tested, and the “day” value was 23 ± 1.7. For `CC1(O)CCC(C(C)(C)O)CC1` (stereo not given) [Terpin (hydrate)], the “day” value was 17.

Reference: the supplement of paper PMC11018630
